Data: PubChem BioAssay AID1159580 (chemical genetic matrix, 2015)
In all, about 5,500 compounds went through this assay and about 2,000 (36%) were called active. About 18% were inconclusive and are not listed. No stated cut-off is given here; in the data, active means normalized growth mostly below about 0.91 (no sharp cut-off); inconclusive means no clear call, values can overlap the other calls; inactive means mostly above about 0.92. The list shows a part of the results.

Assay: chemical genetic growth profiling, strain panel (AID 1159580);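 further: tested at 20 µM; growth read once vehicle control cultures reached saturation at 30 °C; 1 = growth at the plate median or of vehicle wells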
Details: S. cerevisiae deletion strains, growth OD

Measured: normalized growth

O=C(O)c1cc(=O)c2ccc(Cl)cc2[nH]1
inactive: locus YAL013W, strain DEP1, stronger effect = lower value 1.01 | locus YAL021C, strain ccr4, stronger effect = lower value 1 | locus YAL026C, strain drs2, stronger effect = lower value 1.03 | locus YAL030W, strain snc1, stronger effect = lower value 1.01 | locus YAL040C, strain CLN3, stronger effect = lower value 1.01 | locus YBL061C, strain skt5, stronger effect = lower value 1.02 | locus YBR009C, strain hhf1, stronger effect = lower value 1.01 | locus YBR021W, strain FUR4, stronger effect = lower value 1.01 | locus YBR023C, strain chs3, stronger effect = lower value 1.02 | locus YBR171W, strain sec66, stronger effect = lower value 1.03 | locus YBR229C, strain ROT2, stronger effect = lower value 1.02 | locus YBR231C, strain swc5, stronger effect = lower value 1.02 | locus YBR279W, strain paf1, stronger effect = lower value 1.01 | locus YCL011C, strain gbp2, stronger effect = lower value 1.02 | locus YCL016C, strain dcc1, stronger effect = lower value 1.04 | locus YCL029C, strain bik1, stronger effect = lower value 0.998 | locus YCL061C, strain MRC1 (second series), stronger effect = lower value 1.01 | locus YCL061C, strain MRC1, stronger effect = lower value 1.01 | locus YCL069W, strain vba3, stronger effect = lower value 1.01 | locus YCR088W, strain abp1, stronger effect = lower value 1.01 | locus YDL005C, strain med2, stronger effect = lower value 1.02 | locus YDL035C, strain GPR1, stronger effect = lower value 1.02 | locus YDL040C, strain nat1, stronger effect = lower value 1.01 | locus YDL074C, strain BRE1, stronger effect = lower value 1.06 | locus YDL101C, strain DUN1, stronger effect = lower value 1.01 | locus YDL134C, strain PPH21, stronger effect = lower value 1.01 | locus YDL185W, strain tfp1, stronger effect = lower value 0.988 | locus YDL192W, strain arf1, stronger effect = lower value 0.993 | locus YDR001C, strain nth1, stronger effect = lower value 1.01 | locus YDR069C, strain doa4, stronger effect = lower value 0.999 | locus YDR101C, strain arx1, stronger effect = lower value 0.999 | locus YDR137W, strain rgp1, stronger effect = lower value 1.01 | locus YDR150W, strain NUM1, stronger effect = lower value 1.01 | locus YDR159W, strain sac3, stronger effect = lower value 0.998 | locus YDR162C, strain NBP2, stronger effect = lower value 1.01 | locus YDR195W, strain ref2 1 | locus YDR297W, strain sur2, stronger effect = lower value 1.02 | locus YDR318W, strain mcm21, stronger effect = lower value 0.989 | locus YDR334W, strain swr1, stronger effect = lower value 1.01 | locus YDR335W, strain msn5, stronger effect = lower value 1.03 | locus YDR363W, strain ESC2, stronger effect = lower value 1.03 | locus YDR388W, stronger effect = lower value 0.999 | locus YDR392W, strain spt3, stronger effect = lower value 1.07 | locus YDR502C, strain sam2, stronger effect = lower value 1.01 | locus YEL003W, strain gim4, stronger effect = lower value 1.02 | locus YEL037C, strain rad23, stronger effect = lower value 1.02 | locus YEL061C, strain CIN8 (second series), stronger effect = lower value 1.01 | locus YEL061C, strain CIN8, stronger effect = lower value 1.01 | locus YER002W, strain NOP16, stronger effect = lower value 1.03 | locus YER015W, strain faa2, stronger effect = lower value 1.02 | locus YER016W, strain bim1, stronger effect = lower value 1.04 | locus YER110C, stronger effect = lower value 0.99 | locus YER111C, strain swi4, stronger effect = lower value 1.01 | locus YER155C, strain BEM2 (second series), stronger effect = lower value 1.02 | locus YER155C, strain BEM2, stronger effect = lower value 1.01 | locus YER167W, strain BCK2, stronger effect = lower value 0.995 | locus YFR010W, strain ubp6, stronger effect = lower value 0.986 | locus YGL078C, strain dbp3, stronger effect = lower value 1 | locus YGL086W, strain mad1, stronger effect = lower value 1 | locus YGL167C, strain pmr1, stronger effect = lower value 1.01 | locus YGL173C, strain kem1, stronger effect = lower value 1.02 | locus YGL227W, strain vid30, stronger effect = lower value 1.04 | locus YGL240W, strain doc1, stronger effect = lower value 1.01 | locus YGL248W, strain PDE1, stronger effect = lower value 1.03 | locus YGL253W, strain hxk2, stronger effect = lower value 1.02 | locus YGR078C, strain PAC10, stronger effect = lower value 1.03 | locus YGR135W, strain pre9, stronger effect = lower value 0.976 | locus YGR252W, strain gcn5, stronger effect = lower value 0.992 | locus YHR013C, strain ard1, stronger effect = lower value 1.04 | locus YHR027C, strain rpn1, stronger effect = lower value 0.994 | locus YHR030C, strain SLT2, stronger effect = lower value 1.01 | locus YHR079C, strain IRE1 (second series), stronger effect = lower value 0.99 | locus YHR094C, strain hxt1, stronger effect = lower value 0.992 | locus YHR129C, strain ARP1, stronger effect = lower value 1.02 | locus YHR142W, strain chs7, stronger effect = lower value 1.04 | locus YHR200W, strain rpn10, stronger effect = lower value 0.992 | locus YIL066C, strain RNR3, stronger effect = lower value 1.03 | locus YIL073C, strain SPO22, stronger effect = lower value 0.979 | locus YIL125W, strain kgd1, stronger effect = lower value 0.994 | locus YIR030C, strain dcg1, stronger effect = lower value 0.995 | locus YJL092W, strain hpr5, stronger effect = lower value 1.02 | locus YJL095W, strain BCK1 (second series), stronger effect = lower value 1.03 | locus YJL095W, strain BCK1, stronger effect = lower value 1.04 | locus YJL115W, strain asf1, stronger effect = lower value 1.01 | locus YJL129C, strain trk1, stronger effect = lower value 1.03 | locus YJL134W, strain LCB3, stronger effect = lower value 1.01 | locus YJL154C, strain vps35, stronger effect = lower value 1.01 | locus YJL164C, strain tpk1, stronger effect = lower value 1.01 | locus YJL166W, strain qcr8, stronger effect = lower value 1.02 | locus YJL168C, strain set2, stronger effect = lower value 0.992 | locus YJL187C, strain SWE1 (second series), stronger effect = lower value 1.04 | locus YJL187C, strain SWE1, stronger effect = lower value 1.02
